PubChem BioAssay AID2315 (National Center for Advancing Translational Sciences (NCATS), 2010)
In all, about 290,000 compounds went through this assay and about 27,000 (9.3%) were called active. Only a selection was taken, and actives are over-represented in it overall. Unmarked numbers belong to inactive results. No stated cut-off is given here; in the data, active means inhibition mostly above about 28% (no sharp cut-off); inactive means mostly below about 43%.

Assay: A qHTS for Small Molecule Inhibitors of Shiga Toxin; further: 0% is about no effect
Conditions: Vero cells, Shiga toxin protein synthesis inhibition reporter; at 38.7 µM, active compounds read high

**Q.** With COc1ccccc1OC(C)C(=O)Nc1ccc(S(=O)(=O)Nc2nccs2)cc1 (stereo unspecified) as the compound, how does the inhibition read?
**A.** -4.41%

**Q.** For C/C(=N\Nc1ccc(S(N)(=O)=O)cc1[N+](=O)[O-])c1cccs1, which inhibition is on record?
**A.** 2.64%

**Q.** For O=C(Nc1sc2c(c1C(=O)O)CCC2)c1ccccc1F, which inhibition is on record?
**A.** 15%

**Q.** With COc1cc(CNc2ncn[nH]2)ccc1OCc1ccccc1C as the compound, how does the inhibition read?
**A.** 67.9% (active)

**Q.** With COc1cccc(OC)c1OCCN1CCN(C(=O)c2ccco2)CC1 as the compound, how does the inhibition read?
**A.** -15.7%

**Q.** With CN1CCN(CC(=O)Nc2cccc([N+](=O)[O-])c2)CC1 as the compound, how does the inhibition read?
**A.** -12.8%

**Q.** Which inhibition does the source give for COc1ccc(CNC(=O)COc2cccnc2[N+](=O)[O-])cc1 here?
**A.** -2.63%

**Q.** Which inhibition does the source give for CCCOc1ccc(Cc2c(O)nc(N)[nH]c2=O)cc1C here?
**A.** 1.67%

**Q.** With CC(=O)N(C)c1ccc(NC(=O)C(F)(F)F)cc1 as the compound, how does the inhibition read?
**A.** 13.5%

**Q.** Which inhibition does the source give for CCN(C(=O)CN1C(=O)/C(=C/c2ccc(F)cc2)SC1=S)C1CCS(=O)(=O)C1 (stereo unspecified) here?
**A.** -8.73%

**Q.** Which inhibition does the source give for CCc1nc2cccnc2n1-c1ccc(C(=O)O)cc1 here?
**A.** -6.32%

**Q.** Which inhibition does the source give for CCOc1ccccc1NC(=O)CCS(=O)(=O)c1cccc2nsnc12 here?
**A.** -10.2%

**Q.** For O=C(Cc1ccc(F)cc1)N/N=C/c1ccc2c(c1)OCO2, which inhibition is on record?
**A.** 42.2%

**Q.** For O=C(CCn1c(SCC(=O)c2ccccc2)nc2ccccc2c1=O)NCc1ccc(F)cc1, which inhibition is on record?
**A.** -27.4%

**Q.** For CCN(CC)CCCNC(=O)CCn1nc(-c2ccc(Cl)cc2)ccc1=O, which inhibition is on record?
**A.** -2.08%

**Q.** Which inhibition does the source give for CC(=O)Nc1c2c(nn1-c1cccc(C)c1)CSC2 here?
**A.** -5.43%

**Q.** Which inhibition does the source give for O=C(NCCc1ccccn1)c1nc(Cn2cc([N+](=O)[O-])cn2)no1 here?
**A.** -5.12%

**Q.** Which inhibition does the source give for Cc1cccc(NC(=O)N2CCCCCC2)c1C here?
**A.** 46.2%

**Q.** With COc1ccc(CCNC(=O)C(=O)NCc2ccccc2C)cc1OC as the compound, how does the inhibition read?
**A.** -10.9%

**Q.** With CC(C)OCCCNC(=O)CNC(=O)c1cccs1 as the compound, how does the inhibition read?
**A.** -2.7%

**Q.** For Cc1ccc(NC(=S)Nc2ccc(F)cc2)cc1, which inhibition is on record?
**A.** 27.7%

**Q.** Which inhibition does the source give for COC(=O)c1ccc(CNC(=O)c2ccc3oc(C(C)C)nc3c2)cc1 here?
**A.** 71.8% (active)

**Q.** For O=[N+]([O-])c1cnc2ccc3ccccc3c2c1, which inhibition is on record?
**A.** 27.3%

**Q.** With C/C(=N\NC(=O)CC(C)C)c1c(C(F)(F)F)[nH]n(-c2nc3ccccc3s2)c1=O as the compound, how does the inhibition read?
**A.** 65.9% (active)

**Q.** Which inhibition does the source give for C/C(=N\NC(=S)NC1CCCCC1)c1ccc(C)o1 here?
**A.** 52.7% (active)

**Q.** Which inhibition does the source give for O=C(C(=O)N1CCc2ccccc2C1)N1CCc2ccccc2C1 here?
**A.** 8.23%

**Q.** For Cn1c(CC(=O)Nc2ccc(F)cc2)nnc1SCC(=O)NC1CCCCC1, which inhibition is on record?
**A.** -5.18%

**Q.** For O=C(NCc1ccccn1)c1cc2ccccc2oc1=O, which inhibition is on record?
**A.** 72.4% (active)

**Q.** Which inhibition does the source give for Cc1cccc(OCC(O)CN2CCN(S(=O)(=O)c3ccc(C)cc3C)CC2)c1 (stereo unspecified) here?
**A.** -2.77%

**Q.** With CN(C)Cc1c(C(=O)N/N=C/c2ccccc2OCc2ccc(F)cc2)nnn1-c1nonc1N as the compound, how does the inhibition read?
**A.** -7.12%

**Q.** Which inhibition does the source give for Cc1ccc(-c2nc(CSCC(=O)NC3CCN(Cc4ccccc4)CC3)c(C)o2)cc1 here?
**A.** 1.51%

**Q.** Which inhibition does the source give for O=C(Nc1cc2ccccc2oc1=O)C1CCCCC1 here?
**A.** 55.5% (active)

**Q.** For CC(NC(=O)CCCC1CCCCC1)c1ccc(S(N)(=O)=O)cc1 (stereo unspecified), which inhibition is on record?
**A.** -5.49%

**Q.** Which inhibition does the source give for O=c1c(-c2ccccc2)coc2c(CN3CCOCC3)c(O)ccc12 here?
**A.** 7.81%

**Q.** Which inhibition does the source give for COc1ccc(CCCc2nnc(SCc3nc4ccccc4c(=O)[nH]3)n2C)cc1 here?
**A.** -10.2%

**Q.** With Cc1ccc(S(=O)(=O)CC(=O)Nc2nnc(C)s2)cc1 as the compound, how does the inhibition read?
**A.** -7.78%

**Q.** With Cc1cc(C)cc(Oc2c(C(F)(F)F)oc3cc(OCC(=O)O)ccc3c2=O)c1 as the compound, how does the inhibition read?
**A.** -4.45%

**Q.** For O=C(C1CCN(Cc2ccc(Cl)cc2)CC1)N1CCN(Cc2ccc3c(c2)OCO3)CC1, which inhibition is on record?
**A.** -7.69%

**Q.** For COc1ccc(C/C(C)=N/NC(=O)c2cc(C)oc2C)cc1, which inhibition is on record?
**A.** 39.4% (active)

**Q.** With O=C(NCc1ccco1)C(=O)c1cn(CC(=O)N2CCCCCC2)c2ccccc12 as the compound, how does the inhibition read?
**A.** 27.2%

**Q.** For CCOC(=O)c1sc2nc(SC)nc(-c3ccccc3)c2c1N, which inhibition is on record?
**A.** -14%

**Q.** Which inhibition does the source give for Cc1nn(-c2ccccn2)c2c1C(c1ccncc1)C1=C(CC(C)(C)CC1=O)N2 (stereo unspecified) here?
**A.** -3.23%

**Q.** For COc1cccc(CN2CCN(Cc3ccc4cccc(F)c4n3)CC2CCO)c1 (stereo unspecified), which inhibition is on record?
**A.** 12.8%

**Q.** For COCc1c(C(=O)N/N=C\c2cccnc2)nnn1-c1nonc1N, which inhibition is on record?
**A.** -0.307%

**Q.** Which inhibition does the source give for COc1cc(OC)c(NC(=O)C2CCCN2C(=O)OCc2ccccc2)cc1Cl (stereo unspecified) here?
**A.** -6.5%

**Q.** Which inhibition does the source give for COc1cccc(-c2cccc(NC(=O)C3CCN(C4CCC4)CC3)c2)c1 here?
**A.** -10.9%

**Q.** Which inhibition does the source give for CC(C(=O)c1ccc(-c2ccccc2)cc1)[n+]1cccc(Br)c1 (stereo unspecified) here?
**A.** -5.48%

**Q.** For CCc1ccc(NC(=O)C(=O)N/N=C(\C)CC(=O)NCCOC)cc1, which inhibition is on record?
**A.** 63.4% (active)

**Q.** Which inhibition does the source give for CN(c1ccc(O)cc1)c1nc(-c2cccnc2)cs1 here?
**A.** 64.4% (active)

**Q.** For O=C(COC(=O)c1ccc(F)cc1)NCCCc1ccccc1, which inhibition is on record?
**A.** -1.67%

**Q.** For Cc1ccc(C(=O)Nc2ccc(NC(=O)c3cccs3)cc2)c(C)c1, which inhibition is on record?
**A.** 2.76%

**Q.** For COc1cccc(C(=O)Nc2ccc(NC(=O)c3ccco3)cn2)c1, which inhibition is on record?
**A.** 124% (active)

**Q.** With CSCc1ccc(C(=O)Nc2cc(C)cc(C)c2)cc1 as the compound, how does the inhibition read?
**A.** 39% (active)

**Q.** Which inhibition does the source give for Cc1cccc(NC(=O)NC(=S)NC(=O)c2ccccc2)c1 here?
**A.** 80.2% (active)

**Q.** With Cc1ccc(N2CC(C(=O)NCCS(=O)(=O)N3CCN(c4ccccc4)CC3)CC2=O)cc1 (stereo unspecified) as the compound, how does the inhibition read?
**A.** 4.33%

**Q.** For Cc1ccsc1/C=C1\SC(N2CCOCC2)=NC1=O, which inhibition is on record?
**A.** 111% (active)

**Q.** With O=C(N/N=C\c1cccnc1)c1cc(-c2ccccc2)nc2c(Cl)cccc12 as the compound, how does the inhibition read?
**A.** -27%

**Q.** With COc1ccc(OC)c(C(=O)NC(CC(N)=O)c2ccc(N3CCC(N4CCCCC4)CC3)c([N+](=O)[O-])c2)c1 (stereo unspecified) as the compound, how does the inhibition read?
**A.** -6.13%

**Q.** Which inhibition does the source give for CCC(C(=O)NCc1cccnc1)n1nc(C)c2sc3ccccc3c2c1=O (stereo unspecified) here?
**A.** -2.63%

**Q.** With Cc1cc(C)cc(N(CCC#N)C(=O)CN2C(=O)NC3(CCCC3)C2=O)c1 as the compound, how does the inhibition read?
**A.** 23%

**Q.** With COc1ccc(C(C)NC(=O)C2CCCC2)cc1 (stereo unspecified) as the compound, how does the inhibition read?
**A.** -3.92%
